# Assay outcomes from PubChem.
# Sampled rows, rich in hits. Any-hit rate of the full collection: about 13%.
# Pf growth 96h = P. falciparum growth inhibition at 96 hour, primary screen for plastid delayed-death inhibitors; 320,000 compounds, 6.9% hits; Potency, µM (series often up to 28.7 µM), inactives show top-dose activity change, negative = inhibition, most hits filed as inhibitors; AID 504834; P. falciparum luciferase reporter growth, 96 h; note: potency is the fitted concentration of half-maximal effect
#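 Two parasite generations (96 h, 37 C, 5% CO2) of compound exposure in infected erythrocytes (0.05% parasitemia, 2% hematocrit). Luciferase-reporter P. falciparum; decreased luminescence indicates inhibited growth, aimed at apicoplast-acting delayed death.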
# Pf growth 48h = P. falciparum growth inhibition at 48 hours (one generation); AID 504832; 310,000 compounds, 5.9% hits; Potency, µM (series often up to 28.7 µM), for inactives: at the top dose activity change, negative = inhibition, most hits filed as inhibitors; P. falciparum luciferase growth in erythrocytes, 48 h; note: potency is the fitted concentration of half-maximal effect
#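 Parasite viability was followed by luminescence of a genomically integrated firefly luciferase. Cultures held 0.1% parasitemia at 2% hematocrit (final), incubated under 5% CO2 at 37 C.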
# HCV inh = HCV inhibition | Huh7.5.1 HCVcc-Cre infection, luciferase reporter, 44 h | Potency, µM (top dose mostly 41.8 µM), without a hit: at the highest dose activity change, negative = inhibition, hits mostly inhibitors | 340,000 compounds, 3.4% hits | AID 651820; note: potency is the fitted concentration of half-maximal effect
#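 Infectious HCV cell culture screen: compound-treated cells (1,000/well, pre-plated 4 h) are infected with HCVcc-Cre at roughly 0.5 moi and grown 44 h. Infection is quantified by luciferase signal after 15 min substrate incubation at room temperature.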
# HCMV antiviral = inhibitors of human cytomegalovirus. activity change, negative = inhibition, % at 57.5 µM. 410,000 compounds, 4.5% hits. HFF cells, HCMV-luciferase reporter, 72 h; hits give low values; in the data active = activity change below about -60%; inconclusive = no clear call, values can overlap the other calls; inactive = above about -39%
#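 Inhibition of viral replication was scored as loss of reporter luminescence in HFFs infected with HCMV-luciferase (MOI 1 PFU/cell) for 72 h; compounds tested at 2 doses, normalized to buffer and Salinomycin controls.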
# An asterisk follows results filed as active; ? = inconclusive; / = not tested or not shown. Unless noted, calls come from the whole dose curve; as a rule, active = well fitted inhibition curve with a large enough effect; inconclusive = small, poorly fitted or top-dose-only effect, or another doubt; inactive = no such curve, though single readings can be large or run the other way. % is set by controls: 0 for no effect and ±100 for the full control effect.
SMILES,Pf growth 96h,Pf growth 48h,HCV inh,HCMV antiviral
CCOC(=O)c1sc(NC(=O)c2ccc(OC(C)=O)cc2)nc1C,?,36.1%,?,-81.9*
COc1ccc(N(CC(=O)NCCc2cccc(C)c2)S(=O)(=O)c2c(C)nn(C)c2C)cc1,/,/,/,-9.6
COc1ccccc1N(CC(O)Cn1c2ccccc2c2ccccc21)S(=O)(=O)c1ccccc1 (configuration not stated),10.4µM*,11.7µM*,?,-11.3
Cc1cccc(NC(=O)CSc2nc(=O)n(CCN3CCOCC3)c3c2CCC3)c1,/,/,/,34.8
COc1ccc(Nc2c(-c3ccsc3)nc3nc(C)cc(C)n23)cc1,/,/,/,7.7
N#C/C(=C\c1ccc(OCc2ccccc2)cc1)C(=O)Nc1nc2c(s1)CCN(Cc1ccccc1)C2,?,8.28µM*,1.4%,-3.4
CCOc1ccc(NC(=O)Cn2nc(CC)n3c(cc4sccc43)c2=O)cc1,/,/,/,-7.5
CCOc1cc(C2c3c(oc4ccccc4c3=O)C(=O)N2Cc2ccccc2Cl)ccc1O (configuration not stated),/,/,/,-0.7
O=C(CSc1nc(-c2ccco2)nc2cc(=O)[nH]n12)Nc1ccccc1F,/,/,/,-11.1
COc1ccc(OCC(=O)Nc2nonc2NC(=O)COc2ccc(OC)cc2)cc1,9.28µM*,57.9%,20.7%,?
CCOc1ccccc1OCC(=O)NC1CCCCC1,-12.9%,/,-16.7%,-13.6
CCN(CC)c1ccc(C(=C2C=CC(=[N+](CC)CC)C=C2)c2ccc(N(CC)CC)cc2)cc1,/,/,1.78µM*,-105.1*
CCOc1ccc(-c2cc(C)[n+](CCO)c(-c3ccc(OCC)cc3)c2)cc1,?,?,-23.8%,-76.9*
CN(c1ccc(C(=O)NC2CCCC2)cc1)S(=O)(=O)c1ccc(Cl)cc1,33.2%,-19.3%,-16.7%,7.5
COc1ccc(/C=C/CN2CCN(CC(C)C)C(CCO)C2)cc1 (configuration not stated),4.15µM*,?,-0.5%,10.0
COc1ccc(-c2nnn(Cc3ccccc3)n2)cc1,13.1µM*,42.4%,8.3%,128.4
NC(=O)c1cc(S(=O)(=O)Nc2ccc(OC(F)(F)F)cc2)cs1,?,13.1µM*,-29.0%,-6.8
CCOc1ccccc1-c1c2cc(O)c(=O)cc-2oc2cc(O)c(O)cc12,25.5%,13.1µM*,-16.5%,/
CN1CCN(c2ccc(NC(=O)c3ccc(-c4cccc([N+](=O)[O-])c4)o3)cc2)CC1,0.0%,1.47µM*,?,46.2
CCc1ccc(S(=O)(=O)c2nnn3c2nc(NC2CCCCCC2)c2sccc23)cc1,/,/,/,-5.0
O=C1Cc2ccccc2N1c1ccccc1,/,/,10.5%,-30.3
Cc1ccccc1NS(=O)(=O)c1ccc2[nH]cc(C(=O)NC(C)c3ccccc3)c(=O)c2c1 (configuration not stated),/,/,/,-20.2
S=C(Nc1ccccc1)Nc1nc2ccccc2n1CCOc1ccc(Cl)cc1,11.7µM*,7.38µM*,10µM*,60.7
CN(C)N=C1c2cc(S(=O)(=O)N(C)C)ccc2-c2ccc(S(=O)(=O)N(C)C)cc21,11.7µM*,13.1µM*,?,0.0
CCCOc1ccc(C(=O)Nc2ccc(NC(=O)c3ccccc3)c(C)c2)cc1,/,/,/,-24.4
SMILES,Pf growth 96h,Pf growth 48h,HCV inh,HCMV antiviral
CCOc1ccc(CCNS(=O)(=O)c2ccc(-c3ccc(=O)[nH]n3)o2)cc1OCC,14.9%,?,0.3%,8.6
O=C(CN1C(=O)/C(=C\c2ccccc2Br)Oc2ccccc21)NCCCN1CCOCC1,2.33µM*,-4.2%,?,21.9
CCOC(=O)N1CCC(NC(=O)c2ccc3c(c2)N(Cc2ccccc2)CCS3)CC1,?,/,-21.0%,-22.0
Cc1cc2c3c(c1C)C1(C(=O)N3C(C)(C)CC2C)C(C#N)=C(N)Oc2n[nH]c(C)c21 (configuration not stated),11.7%,?,0.7%,-10.9
Cn1c(CN2CCCC2)nc2cc(NC(=O)COc3ccc(Cl)cc3)ccc21,/,?,?,5.8
O=C(NCCc1ccc(Cl)cc1)c1c2c(nc3ccccc13)C(=O)N(C1CCCCC1)C2,/,/,/,13.1
CC(C)C(c1nnnn1C1CCCCC1)N1CCc2ccccc21 (configuration not stated),/,11.7µM*,?,12.4
COc1ccc(C(=O)c2ccc(CC(=O)O)s2)cc1,?,6.57µM*,7.5%,-16.1
Cc1ccc2c(=O)c(C(=O)c3ccccc3)cn(CC(=O)NCc3ccccc3)c2n1,/,/,/,17.9
